# Source: PubChem
# Hits are enriched below; roughly 2.3% of the tested compounds scored in any of these assays.
# M1 ag – agonists of human M1 muscarinic receptor. CHO-K1 hM1, Fluo-8 calcium fluorescence, agonist mode; 0% DMSO, 100% acetylcholine EC100. activation, % at 3 µM. actives 0.33% (n = 360,000). P11229;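 active means activation above the run's mean compound activation plus 3 SD, cut at about 16% in these data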;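 further: peak over basal fluorescence ratio within a 140 s kinetic read after compound addition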
# Target sequence (P11229 whole entry, looked up): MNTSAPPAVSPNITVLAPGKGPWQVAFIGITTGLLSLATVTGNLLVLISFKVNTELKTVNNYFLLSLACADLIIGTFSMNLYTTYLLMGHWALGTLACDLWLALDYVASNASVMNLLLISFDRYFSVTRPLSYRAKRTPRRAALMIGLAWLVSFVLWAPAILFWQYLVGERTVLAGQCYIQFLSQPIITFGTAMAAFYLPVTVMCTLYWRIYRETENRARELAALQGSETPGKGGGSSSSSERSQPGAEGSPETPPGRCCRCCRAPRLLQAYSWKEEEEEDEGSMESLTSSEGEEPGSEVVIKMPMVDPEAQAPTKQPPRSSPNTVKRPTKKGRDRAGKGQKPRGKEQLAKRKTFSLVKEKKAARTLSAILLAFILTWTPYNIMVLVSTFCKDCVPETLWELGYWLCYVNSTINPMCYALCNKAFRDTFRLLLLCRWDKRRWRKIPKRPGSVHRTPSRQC
# CHRM1 antagonist – antagonists of human M1 muscarinic receptor. P11229. CHO-K1 hM1, Fluo-8 calcium fluorescence, ACh EC80 antagonist. inhibition, % at 3 µM. actives 1.3% (n = 360,000);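 active means percent inhibition above its own plate's cutoff, namely the mean of that plate's compound wells plus 3 SD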;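 further: peak over basal fluorescence ratio during 140 s after agonist addition; 0% = ACh EC80 plus DMSO and 100% = DMSO alone without agonist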
# CHO-K1 Ca antag – M1 antagonist counterscreen hit in parental CHO-K1 cells | actives 0.6% (n = 360,000) | inhibition, % at 3 µM | ATP-induced calcium, Fluo-8 fluorescence;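 active means inhibition above a per-plate cutoff, the plate's mean sample inhibition plus 3 SD, cut at about 24% in these data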;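 further: 0% = DMSO plus EC80 ATP and 100% = DMSO alone without ATP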
# M1 PAM – positive allosteric modulators of human M1 muscarinic receptor | activation, % at 3 µM | P11229 | AID 588819 | actives 0.088% (n = 360,000) | CHO-K1 hM1, Fluo-8 calcium fluorescence, ACh EC20; 0% = ACh EC20, 100% = maximal ACh; in the data active means activation above about 19%, passing the limit was not always enough
# M1 PAM parental – counter-screen for M1 PAMs: effect in parental CHO-K1 cells; ATP EC20, Fluo-8 calcium fluorescence; 0% at ATP EC20, 100% at ATP max; activation, % at 3 µM; actives 0.02% (n = 360,000); AID 602247;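 active means activation above the run cutoff, the mean activation of all test compounds plus 3 SD, cut at about 40% in these data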;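 further: peak over basal fluorescence ratio in a 140 s read after ATP addition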
# M1 ag parental – nonselective activator or artifact in parental CHO-K1 cells; activation, % at 3 µM; Fluo-8 calcium fluorescence; scaled to maximal ATP response, vehicle zero; actives 0.48% (n = 360,000); in the data active means activation above about 15%;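 further: untransfected CHO-K1 host cells lacking M1 receptor as counterscreen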
# An asterisk follows results filed as active.
SMILES,M1 ag,CHRM1 antagonist,CHO-K1 Ca antag,M1 PAM,M1 PAM parental,M1 ag parental
COc1cccc(Cl)c1NC(=O)N1CCN(c2ccnc3cc(Cl)ccc23)CC1,-2,34*,-1,-17,12,7
C=CC[C@]12CCc3ccccc3C1N(c1ccc(C(=O)OCC)cc1)C2=O (some centres undefined),-6,-4,-6,3,9,-1
CC(=O)Nc1ccc(Nc2c3c4c(cccc4n(C)c2=O)C(=O)c2ccccc2-3)cc1,-4,0,-6,2,18,2
Cc1nc(-c2cccc(NC(=O)c3ccc(-n4cccn4)cc3)c2)cs1,-2,24,-12,-13,-10,7
O=C(O)c1cc(NC(=O)c2ccc3c(c2)C(=O)N(Cc2cccnc2)C3=O)cc(C(=O)O)c1,-1,-16,-12,12,9,1
CCOc1ccc(N2C(=O)/C(=C/c3ccco3)N(C)C2=S)cc1,-2,13,27*,-8,-17,-1
Cc1ccc(S(=O)(=O)NN2C(=O)/C(=C/c3cccs3)SC2=S)cc1,0,-20,26*,12,-23,-1
O=C(c1cc(-c2ccccc2)nc2ccccc12)N1N=C(C(F)F)CC1(O)C(F)F (centres undefined),7,-2,-2,22*,17,2
COc1ccc(NS(=O)(=O)c2cccc(C(=O)N(C)CC(=O)Nc3ccc(C)cc3)c2)cc1,-2,-4,-4,1,18,1
O=C(NCCCN1CCOCC1)C(=O)N/N=C/c1c2ccccc2cc2ccccc12,-11,65*,-1,-24,3,0
CC(C)N(CCNCC(O)COc1ccc(C(C)(C)c2ccccc2)cc1)C(C)C (centres undefined),-4,34*,-5,-19,11,6
CC(C)N(CC#CCC(O)(c1ccccc1)C1CCCC1)CCO (centres undefined),-12,86*,-12,-30,17,1
Cc1ccc(-c2nnc(N3CCN(C(=O)COc4cccc(C)c4)CC3)c3ccccc23)cc1,-9,32,-10,-24,10,0
O=C(/C(=C/c1ccc(Cl)cc1)c1nc2ccccc2[nH]1)c1ccccc1,0,94*,-11,-21,16,1
C=CCN1C=CC(=CC=C(C#N)C#N)C=C1,9,25,27*,-8,-30,12
O=C(c1ccccc1)N1CCN(S(=O)(=O)c2ccccc2)CC1,-3,102*,-8,3,21,1
CC(=O)c1ccc(S(=O)(=O)NCCC(=O)NC(C)c2ccncc2)cc1 (centres undefined),1,-10,-10,17,2,0
Cn1c(-c2ccccc2)cnc1NCc1cccc([N+](=O)[O-])c1,-9,36*,-9,-23,13,1
CCOC(=O)CSc1ccc(C(=O)NCCN2CCOCC2)cc1[N+](=O)[O-],-6,47*,-4,-24,18,7
COc1ccc(Br)cc1C(=O)Nc1ccccc1N1CCN(C(=O)c2ccccc2)CC1,0,-2,2,12,-11,0
Cc1ccc2c(C)c(C(=O)Nc3ccc(S(=O)(=O)Nc4onc(C)c4C)cc3)oc2c1,-3,3,1,0,6,0
Cc1ccccc1CN1CCC(CNC(=O)C2CCCN(c3ncnc4c3nc3n4CCCCC3)C2)CC1 (centres undefined),-14,101*,-20,-41,1,2
CCN(CC)C(=O)c1csc(COCCO)n1,-1,-9,-18,3,17,0
COc1ccc(Cn2c(C(F)(F)F)ccc(C(N)=O)c2=O)cc1,-6,-5,-12,4,20,2
OC(C#CCN1CCCC1)(c1ccccc1)c1cccc(F)c1 (centres undefined),-15,101*,1,-28,6,0
SMILES,M1 ag,CHRM1 antagonist,CHO-K1 Ca antag,M1 PAM,M1 PAM parental,M1 ag parental
C=CCNC(=O)c1ccccc1Cl,-4,-7,-3,6,11,19*
Cc1noc(C)c1S(=O)(=O)N(CC(=O)NC(C)c1ccccc1)c1ccc(C(C)C)cc1 (centres undefined),-1,-12,-10,6,15,0
O=C(COC(=O)/C=C/c1ccccc1[N+](=O)[O-])Nc1ccc2[nH]c(=O)[nH]c2c1,0,-6,-8,2,5,0
C=CCc1ccc(OCCCCCN2CCOCC2)c(OC)c1,-5,46*,-12,-21,12,1
Cc1cc(/C=N/NC(=O)c2ccc(O)cc2)c(C)n1C1CC1,-1,-4,28*,1,-13,0
Cc1ccc(C(=O)NC(=S)NNC(=O)c2ccccc2O)cc1,-1,8,-11,-5,3,0
CC1CCN(C2=C(NS(=O)(=O)c3ccc(Cl)cc3)C(=O)c3ccccc3C2=O)CC1,-9,-3,-6,4,21,0
COc1ccc(CN2CCCC(C(=O)c3ccc4c(c3)OCO4)C2)c(F)c1 (centres undefined),-3,93*,-16,-23,4,4
CCc1ccc(Cn2nnc(C(=O)Nc3cccc(C)c3)c2N)cc1,9,-9,4,7,-10,1
N#Cc1ccsc1NC(=O)CCN1CCN(C(c2ccccc2)c2ccccc2)CC1,-11,30*,-26,-23,3,0
O=C(OCC(=O)N1CCC(Cc2ccccc2)CC1)c1cc(Br)ccc1O,-5,12,-12,2,-3,0
NC(=O)CSc1nnc(-c2ccncc2)o1,-3,-6,-2,8,22,0
N#C/C(=C/c1ccc(N2CCCCC2)o1)C(=O)Nc1ccc2ccccc2c1,240*,87*,85*,-32,-13,266*
Nc1cc(-c2ccccc2)n2c(n1)nc1ccccc12,-9,92*,-7,-27,-10,0
COc1cccc(OC)c1C(=O)Nc1ccc(N2CCCC2)cc1,-7,31*,-2,-19,-18,0
N#Cc1ccc(CN2CCN(C(=O)CN3C(=O)NC4(CCCC4)C3=O)CC2)cc1,1,-16,-4,16,13,0
CN(C)N1C(N)=C(C#N)C(c2cccs2)C2=C1CCCC2=O (centres undefined),-5,0,-7,2,12,0
CN1CCN(C2=C(Cl)C(=O)N(Cc3ccccc3)C2=O)CC1,-6,27*,-3,-26,-3,3
CN(c1cc(Cl)c2c(c1)OCO2)c1cc2c(c3c1ccn3C)C1CCC2C1 (centres undefined),-6,4,27*,-3,3,0
CCN1CCN(S(=O)(=O)c2ccc(S(=O)(=O)N(CC)Cc3ccccc3)cc2)CC1,-6,-4,6,-6,10,22*
COc1ccccc1C(CNc1nc(C(F)(F)F)nc2ccccc12)N(C)C (centres undefined),-11,12,-12,-24,-6,3
